Assay results from PubChem BioAssay (NCI).
The panel holds about 83,000 compounds, 20% with a hit somewhere; the sample as a whole holds those more often.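 Single-dose data. Exposure time 48 hours. Values below 10 considered active.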 Activity calls are given as the source filed them.

Columns and labels:
Test in all cases: NCI-60 one-dose screen, 48 h (100 = growth as untreated, 0 = no growth, -100 = all killed)
[1] = system: NCI-H23 lung; settings: 10 µM unless noted
[2] = system: NCI-H322M lung; settings: 10 µM unless noted
[3] = system: HOP-62 NSCLC; settings: 10 µM unless noted
[4] = system: NCI-H460 lung; settings: 10 µM unless noted
[5] = system: HOP-92 NSCLC; settings: 10 µM unless noted
[6] = system: A549/ATCC NSCLC; settings: 10 µM unless noted
[7] = system: 786-0 renal; settings: 10 µM unless noted
[8] = system: COLO 205 colon; settings: 10 µM unless noted
[9] = system: NCI-H522 lung; settings: 10 µM

Measured: growth

COc1cc(/C=C/C(=O)CC(=O)/C=C/c2ccc(OC(=O)C3C4CC5CC(C4)CC3C5)c(OC)c2)ccc1OC(=O)C1C2CC3CC(C2)CC1C3 (centres undefined)
inactive: [1] 104% | [2] 92.9% | [3] 99.1% | [4] 120% | [5] 65.5% | [6] 102% | [7] 104% | [8] 110%

N#Cc1c(NC(=O)c2ccco2)[n+]([O-])c2cc(Cl)c(Cl)cc2[n+]1[O-]
inactive: [1] 86.3% | [2] 121% | [3] 137% | [4] 109% | [5] 212% | [6] 96.6% | [7] 107% | [8] 114%

COc1cc(/C=C2\CN(S(=O)(=O)c3ccc(C)cc3)C/C(=C\c3cc(CN4CCOCC4)c(O)c(OC)c3)C2=O)cc(CN2CCOCC2)c1O
inactive: [6] 19.4%
active: [1] -57.1% | [2] -15.6% | [3] -16% | [4] -46.9% | [5] -30.3% | [7] -54.3% | [8] -25.5%

Nc1ccc2c(c1)Cc1cc(Cl)c(Cl)cc1-2
inactive: [1] 68.1% | [2] 60.5% | [3] 86.5% | [4] 52.6% | [5] 67.8% | [6] 59.1% | [7] 59.7% | [8] 85.1%

COc1ccc(-n2cnc3cc(C(=O)N4CCCCC4)ccc32)cc1
inactive: [1] 95.5% | [2] 102% | [3] 91.4% | [4] 101% | [6] 103% | [7] 100% | [8] 105%

COc1ccccc1NC(=O)c1sc2nc3c(cc2c1N)C(=O)CCC3
inactive: [1] 66.7% | [4] 19.3% | [5] 37.5% | [6] 34.2% | [7] 89.1% | [8] 26.4%

Clc1ccc(C2c3ccccc3-c3nccn32)c(Cl)c1 (centres undefined)
inactive: [1] 40% | [2] 88.1% | [3] 78.2% | [4] 88.5% | [6] 79.6% | [7] 80.8% | [8] 97.2%
active: [5] -2.6%

CCCn1c(N)c(C(=O)CNc2ccc(I)cc2)c(=O)[nH]c1=O
inactive: [1] 89.8% | [2] 62% | [3] 54.9% | [4] 28.6% | [5] 95.4% | [9] 50.9% | [7] 47.1% | [8] 75.5%

Fc1ccccc1C1c2ccccc2-c2nccn21 (centres undefined)
inactive: [1] 87% | [2] 96.2% | [3] 98.4% | [4] 110% | [5] 61.8% | [6] 94.9% | [7] 89.7% | [8] 111%

COc1cnc2c(c1)C(=O)c1c-2n(CCCN2CCNCC2)c(=O)c2cc(F)ccc12
active: [1] -3.16% | [4] -58.4% | [5] -7.94% | [6] -70.4% | [7] -94.3% | [8] -10.5%
inactive: [2] 13.7%

CCOC(=O)C(C(=O)OCC)C1CCCCC1
inactive: [1] 106% | [2] 94% | [3] 107% | [4] 106% | [5] 82.4% | [7] 96.4% | [8] 112%

Nc1ccc2c(c1)C(=O)c1cc(Cl)c(Cl)cc1-2
inactive: [1] 88.8% | [2] 117% | [3] 94.2% | [4] 105% | [5] 72.2% | [6] 90.7% | [7] 91.4% | [8] 83.5%

Nc1nc(SCc2cccnc2)c2ncn(C3OC(CO)C(O)C3O)c2n1 (centres undefined)
inactive: [1] 97.9% | [2] 108% | [3] 85.7% | [4] 96.6% | [5] 78.1% | [7] 103% | [8] 114%

C[C@H]1O[C@@H](O[C@H]2[C@@H](O)C[C@H](O[C@H]3[C@@H](O)C[C@H](O[C@H]4CC[C@]5(C)C6C[C@@H](O)[C@]7(C)[C@@H](C8=CC(=O)OC8)CC[C@]7(O)C6CC[C@@H]5C4)O[C@@H]3C)O[C@@H]2C)C[C@H](O)[C@@H]1O (some centres undefined)
active: [1] -54.9% | [2] -75.3% | [3] -100% | [4] -95.1% | [5] -26% | [9] -83.9% | [7] -91.7% | [8] -85.9%

COc1cnc2c(c1)C(=O)c1c-2n(CCCNC(C)C)c(=O)c2cc(F)ccc12
active: [1] -39.9% | [2] -13.1% | [3] -35.8% | [4] -32% | [5] -8.3% | [6] -68.6% | [7] -73% | [8] -19.7%

Cc1cc(C(=O)Nc2ccc3cc(CN4CCOCC4)ccc3n2)c(C)n1-c1ccccc1
inactive: [1] 12.7% | [2] 94.2% | [3] 36% | [4] 59.3% | [5] 51.7% | [6] 28% | [7] 56.7% | [8] 40.5%

Cc1cc(C)nc(NS(=O)(=O)c2ccc(Nc3nc4nc(SCc5ccccc5)nc(-c5ccc(O)cc5)c4c(=O)[nH]3)cc2)n1
inactive: [1] 106% | [2] 111% | [3] 93.4% | [4] 107% | [6] 98% | [7] 97% | [8] 103%
active: [5] -9.71%

CSc1nc2nc3c(c(-c4ccc(C)cc4)c2c(=O)[nH]1)CN(C)C/C3=C\c1ccc(C)cc1
inactive: [1] 88.4% | [2] 103% | [3] 115% | [4] 111% | [5] 97.3% | [7] 111% | [8] 121%

c1ccc(Nc2ccc(Nc3nc(-c4ccccc4)nc4ccccc34)cc2)cc1
inactive: [1] 86.9% | [2] 90.5% | [3] 79.8% | [4] 83.4% | [5] 134% | [6] 63.2% | [7] 65.7% | [8] 78.5%

O=C1NC(=O)/C(=C/c2ccc(Cl)cc2Cl)N1
inactive: [1] 91.2% | [2] 104% | [3] 99.1% | [4] 109% | [5] 81.2% | [6] 101% | [7] 109% | [8] 100%

CCCCCc1c(C)[nH]c(/C=C2\N=C(c3ccc[nH]3)C=C2Oc2ccccc2)c1C
active: [1] -80.2% [100 µM] | [2] -49.8% [100 µM] | [3] -46.4% [100 µM] | [4] -38.6% [100 µM] | [5] -41.3% [100 µM] | [6] -81.6% [100 µM] | [7] -76.3% [100 µM] | [8] -53.9% [100 µM]

COc1cc(/C=C/C(=O)CC(=O)/C=C/c2ccc(OC(=O)CCNC34CC5CC(CC(C5)C3)C4)c(OC)c2)ccc1OC(=O)CCNC12CC3CC(CC(C3)C1)C2
inactive: [1] 28.5% | [2] 63.4% | [3] 66.9% | [4] 10.3% | [5] 18.5% | [6] 63.1% | [7] 16.7% | [8] 45.9%
